# According to the supplement of paper PMC8728848:
# The sample as a whole holds a higher share of the strongest signals than the screen did.
# B1: PX14367A-bth-493-35-493 (Bacteroides thetaiotaomicron) (protein)
# chain: VSSDQVAVAGNAERLFNGAWYNLFEYGTTYANIGYRALQCQDDMMASDVVSRPKYGFNSSYQFNDVAIPSDGRTSFAWYLIYKTIDNCNTAISIKGDSEELRQAQGQALALRAFCYLHLVQHYQFTYLKDKDAPCVPIYTEPTTSGTKPKGKSTVAQVYQQIFDDLNLAQDYLTNYVRKGDGQKFKPNTDVVNGLMARAYLLTGQWGEAAKAAEAARKGYSLMTTTAEYEGFNNISNKEWIWGSPQTLSQSDASYNFYYLDATYVGAYSSFMADPHLMDTFVKGDIRLPLFQWMREGYLGYKKFHMRSDDTADLVLMRSAEMYLIEAEAKVRDGVALDQAVAPLNTLRTARGVGNYDVTGKTKEQVIDEILMERRRELWGEGFGITDVLRNQKAVERMALSEDMQKTEVDCWQEGGSFAKRNPLGHWFLNFPDGKAFSANSSYYLYAIPEKEINANPNL
# How the values were obtained:
# Assay in all cases: glycan array binding signal (z-score within array); higher = stronger binding
# Details in all cases: glycan notation: IUPAC condensed, linker removed
# [1] = target: Fuc(a1-2)Gal6S(b1-4)Glc6S
# How it was run: (§1)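 The Consortium for Functional Glycomics database supplied 3228 glycan arrays, of which those lacking an available protein sequence were dropped. The binding signal, a within-array Z-score, was averaged across arrays of the same protein sequence and across linkers. Negative scores can be read as non-binding.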
# [2] = target: Fuc(a1-2)[Gal(a1-3)]Gal(b1-3)GlcNAc(b1-3)GalNAc
# How it was run: as §1
# [3] = target: Fuc(a1-2)[Gal(a1-4)]Gal(b1-4)GlcNAc
# How it was run: as §1
# [4] = target: Fuc(a1-2)[GalNAc(a1-3)]Gal(b1-3)GalNAc(b1-3)Gal(a1-4)Gal(b1-4)Glc
# How it was run: as §1
# [5] = target: Fuc(a1-2)[GalNAc(a1-3)]Gal(b1-3)GlcNAc(b1-2)Man(a1-3)[Fuc(a1-2)[GalNAc(a1-3)]Gal(b1-3)GlcNAc(b1-2)Man(a1-6)]Man(b1-4)GlcNAc(b1-4)GlcNAc
# How it was run: as §1
# [6] = target: Fuc(a1-2)[GalNAc(a1-3)]Gal(b1-4)[Fuc(a1-3)]GlcNAc
# How it was run: as §1
# [7] = target: Fuc(a1-3)[Gal(b1-4)]GlcNAc(b1-2)Man(a1-3)[Fuc(a1-3)[Gal(b1-4)]GlcNAc(b1-2)Man(a1-6)]Man(b1-4)GlcNAc(b1-4)[Fuc(a1-6)]GlcNAc
# How it was run: as §1
# [8] = target: Fuc(a1-3)[Gal(b1-4)]GlcNAc(b1-3)Gal(b1-4)[Fuc(a1-3)]GlcNAc
# How it was run: as §1
# [9] = target: Gal(a1-2)Gal
# How it was run: as §1
# [10] = target: Gal(a1-3)Gal(b1-4)GlcNAc(b1-2)Man(a1-3)[Gal(a1-3)Gal(b1-4)GlcNAc(b1-2)Man(a1-6)]Man(b1-4)GlcNAc(b1-4)GlcNAc
# How it was run: as §1
# [11] = target: Gal(b1-3)GlcNAc(b1-2)Man(a1-3)[GlcNAc(b1-4)][Gal(b1-3)GlcNAc(b1-2)Man(a1-6)]Man(b1-4)GlcNAc(b1-4)GlcNAc
# How it was run: as §1
# [12] = target: Gal(b1-3)GlcNAc(b1-3)Gal(b1-3)GlcNAc
# How it was run: as §1
# [13] = target: Gal(b1-3)[Fuc(a1-4)]GlcNAc
# How it was run: as §1
# [14] = target: Gal(b1-3)[Fuc(a1-4)]GlcNAc(b1-3)Gal(b1-3)[Fuc(a1-4)]GlcNAc
# How it was run: as §1
# [15] = target: Gal(b1-3)[GlcNAc(b1-6)]GalNAc
# How it was run: as §1
# [16] = target: Gal(b1-4)GlcNAc(b1-2)Man(a1-3)[Gal(b1-4)GlcNAc(b1-2)Man(a1-6)]Man(b1-4)GlcNAc(b1-4)GlcNAc
# How it was run: as §1
# [17] = target: Gal(b1-4)GlcNAc(b1-2)Man(a1-3)[Gal(b1-4)GlcNAc(b1-2)Man(a1-6)][GlcNAc(b1-4)]Man(b1-4)GlcNAc(b1-4)[Fuc(a1-6)]GlcNAc
# How it was run: as §1
# [18] = target: Gal(b1-4)GlcNAc(b1-2)Man(a1-3)[Man(a1-6)]Man(b1-4)GlcNAc(b1-4)GlcNAc
# How it was run: as §1
# [19] = target: Gal(b1-4)GlcNAc(b1-2)Man(a1-6)[GlcNAc(b1-2)Man(a1-3)]Man(b1-4)GlcNAc(b1-4)GlcNAc
# How it was run: as §1
# [20] = target: Gal(b1-4)GlcNAc(b1-2)[Gal(b1-4)GlcNAc(b1-4)]Man(a1-3)[Gal(b1-4)GlcNAc(b1-2)[Gal(b1-4)GlcNAc(b1-6)]Man(a1-6)]Man(b1-4)GlcNAc(b1-4)GlcNAc
# How it was run: as §1
# [21] = target: Gal(b1-4)GlcNAc(b1-2)[Gal(b1-4)GlcNAc(b1-6)]Man(a1-6)[Gal(b1-4)GlcNAc(b1-2)Man(a1-3)]Man(b1-4)GlcNAc(b1-4)[Fuc(a1-6)]GlcNAc
# How it was run: as §1
# [22] = target: Gal(b1-4)GlcNAc(b1-3)Gal(b1-4)GlcNAc
# How it was run: as §1
# [23] = target: Gal(b1-4)GlcNAc(b1-3)Gal(b1-4)GlcNAc(b1-2)Man(a1-3)[Gal(b1-4)GlcNAc(b1-3)Gal(b1-4)GlcNAc(b1-2)Man(a1-6)]Man(b1-4)GlcNAc(b1-4)GlcNAc
# How it was run: as §1
# [24] = target: Gal(b1-4)GlcNAc(b1-3)Gal(b1-4)GlcNAc(b1-2)Man(a1-3)[Gal(b1-4)GlcNAc(b1-3)Gal(b1-4)GlcNAc(b1-2)Man(a1-6)]Man(b1-4)GlcNAc(b1-4)[Fuc(a1-6)]GlcNAc
# How it was run: as §1
# [25] = target: Gal(b1-4)GlcNAc(b1-3)Gal(b1-4)GlcNAc(b1-3)Gal(b1-4)GlcNAc(b1-2)Man(a1-3)[Gal(b1-4)GlcNAc(b1-3)Gal(b1-4)GlcNAc(b1-3)Gal(b1-4)GlcNAc(b1-2)Man(a1-6)]Man(b1-4)GlcNAc(b1-4)GlcNAc
# How it was run: as §1
# [26] = target: Gal(b1-4)GlcNAc(b1-3)Gal(b1-4)GlcNAc(b1-3)Gal(b1-4)GlcNAc(b1-2)Man(a1-3)[Gal(b1-4)GlcNAc(b1-3)Gal(b1-4)GlcNAc(b1-3)Gal(b1-4)GlcNAc(b1-2)Man(a1-6)]Man(b1-4)GlcNAc(b1-4)[Fuc(a1-6)]GlcNAc
# How it was run: as §1
# [27] = target: Gal(b1-4)GlcNAc(b1-3)Gal(b1-4)GlcNAc(b1-3)Gal(b1-4)GlcNAc(b1-3)Gal(b1-4)GlcNAc(b1-2)Man(a1-3)[Gal(b1-4)GlcNAc(b1-3)Gal(b1-4)GlcNAc(b1-3)Gal(b1-4)GlcNAc(b1-3)Gal(b1-4)GlcNAc(b1-2)Man(a1-6)]Man(b1-4)GlcNAc(b1-4)GlcNAc
# How it was run: as §1
# [28] = target: Gal(b1-4)GlcNAc(b1-3)Gal(b1-4)GlcNAc(b1-3)Gal(b1-4)GlcNAc(b1-3)Gal(b1-4)GlcNAc(b1-2)Man(a1-3)[Gal(b1-4)GlcNAc(b1-3)Gal(b1-4)GlcNAc(b1-3)Gal(b1-4)GlcNAc(b1-3)Gal(b1-4)GlcNAc(b1-2)Man(a1-6)]Man(b1-4)GlcNAc(b1-4)[Fuc(a1-6)]GlcNAc
# How it was run: as §1
# [29] = target: Gal(b1-4)GlcNAc(b1-3)Gal(b1-4)GlcNAc(b1-3)Gal(b1-4)GlcNAc(b1-3)Gal(b1-4)GlcNAc(b1-3)Gal(b1-4)GlcNAc(b1-2)Man(a1-3)[Gal(b1-4)GlcNAc(b1-3)Gal(b1-4)GlcNAc(b1-3)Gal(b1-4)GlcNAc(b1-3)Gal(b1-4)GlcNAc(b1-3)Gal(b1-4)GlcNAc(b1-2)Man(a1-6)]Man(b1-4)GlcNAc(b1-4)[Fuc(a1-6)]GlcNAc
# How it was run: as §1
# [30] = target: Gal(b1-6)Gal
# How it was run: as §1
binder,measurement,setting,value
B1,glycan array binding signal (z-score),[1],-0.358
same,glycan array binding signal (z-score),[2],-0.51
same,glycan array binding signal (z-score),[3],-0.256
same,glycan array binding signal (z-score),[4],-0.668
same,glycan array binding signal (z-score),[5],0.408
same,glycan array binding signal (z-score),[6],-0.482
same,glycan array binding signal (z-score),[7],-0.25
same,glycan array binding signal (z-score),[8],-0.421
same,glycan array binding signal (z-score),[9],-0.084
same,glycan array binding signal (z-score),[10],3.93
same,glycan array binding signal (z-score),[11],1.39
same,glycan array binding signal (z-score),[12],-0.152
same,glycan array binding signal (z-score),[13],-0.11
same,glycan array binding signal (z-score),[14],-0.392
same,glycan array binding signal (z-score),[15],-0.406
same,glycan array binding signal (z-score),[16],1.44
same,glycan array binding signal (z-score),[17],-0.354
same,glycan array binding signal (z-score),[18],3.6
same,glycan array binding signal (z-score),[19],-0.174
same,glycan array binding signal (z-score),[20],-0.334
same,glycan array binding signal (z-score),[21],-0.167
same,glycan array binding signal (z-score),[22],-0.81
same,glycan array binding signal (z-score),[23],3.94
same,glycan array binding signal (z-score),[24],7.69
same,glycan array binding signal (z-score),[25],2.81
same,glycan array binding signal (z-score),[26],2.6
same,glycan array binding signal (z-score),[27],1.4
same,glycan array binding signal (z-score),[28],2.51
same,glycan array binding signal (z-score),[29],6.87
same,glycan array binding signal (z-score),[30],-0.332
